# PubChem BioAssay (Tox21)
# “And” between values parts separate entries of the source, which are not always exact repeats. Equal entries are not always repeated. A number with no mark means an inactive call. Results filed as inconclusive are left out. The source made the active and inactive calls. Unless noted, calls come from the whole dose curve; as a rule, active = well fitted curve in the direction sought with a large enough effect in the repeat runs; inconclusive = weak or mixed curves; inactive = no such curve, though single readings can be large; an effect the other way counts as inactive or inconclusive.
# Test: qHTS assay to identify small molecule agonists of the sonic hedgehog signaling (Shh) pathway - cell viability counter screen (AID 1259366); note: nearly all actives have a fitted effect of over 50% in size; note: potency is the fitted concentration of half-maximal effect
# Settings: NIH/3T3 Gli1-Luc viability, CellTiter-Fluor, 24 h; series mostly up to 92.4 µM; viability change, negative = cytotoxic: at the top concentration
# How it was run: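 CellTiter-Fluor fluorescence read-out, 1 hr at 37C, added after 23hr compound exposure. Cells: 3T3 Gli1-Luc, an NIH/3T3 clone with stably integrated Gli1-Luc reporter, plated 4hr before compound.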
# % is set by controls: 0 for no effect and ±100 for the full control effect.
Structure (SMILES),"viability change, negative = cytotoxic",Potency
Nc1ccc(Sc2ccc(N)cc2)cc1,0.187%,–
S=C(SSC(=S)N1CCCCC1)N1CCCCC1,–,2.66 µM (active)
CC(C)CC(C)(c1ccc(O)cc1)c1ccc(O)cc1,–,54.6 µM (active)
c1cc[c]([Sb]([c]2ccccc2)[c]2ccccc2)cc1,-14.3%,–
CCCCN(CCCC)C(=S)[S-].CCCCN(CCCC)C(=S)[S-].[Zn+2],–,5.44 µM (active)
Oc1ccc(C2(c3ccc(O)cc3)CCCCC2)cc1,–,25.9 µM (active)
[Cd+2].[Cl-].[Cl-],–,4.9 µM (active) and 10.9 µM (active)
Cl/C=C\CCl,-0.311%,–
COc1ccc(N)cc1N,–,9.99 µM (active) and 29.4 µM (active)
CCCCCCCCCCCCCCCC[n+]1ccccc1,–,60.3 µM (active) [middle of 4 runs]
CC(=O)[O-].CC(=O)[O-].[Hg+2],–,2.17 µM (active)
CN(C)c1ccc(N=Nc2ccccc2)cc1,–,27.3 µM (active)
[Hg+2].[I-].[I-],–,2.43 µM (active)
C=CCC1=C(C)C(OC(=O)C2C(C=C(C)C)C2(C)C)CC1=O (centres undefined),-6.59%,–
Clc1ccc(CCC(Cn2ccnc2)Sc2c(Cl)cccc2Cl)cc1 (centres undefined),-22.7% [at 42.5 µM],–
CC(C)CC(C)Nc1ccc(Nc2ccccc2)cc1 (centres undefined),–,26.8 µM (active)
CCCN(CCC)c1c([N+](=O)[O-])cc(S(N)(=O)=O)cc1[N+](=O)[O-],–,54.5 µM (active)
Oc1c(Br)c(Br)c(Br)c(Br)c1Br,-13.8%,–
Fc1cccc(Cl)c1CCl,0.0293%,–
O=C(Nc1ccc2[nH]ccc2c1)c1cc2cc(F)ccc2n1Cc1cccc(F)c1,–,43.3 µM (active)
N#CCCC(Br)(C#N)CBr (centres undefined),–,27.3 µM (active)
CC(=O)Nc1ccc2c(c1)Cc1ccccc1-2,-4.79%,–
Oc1cccc(-c2ccccc2)c1,-15.9%,–
CN(C)S(=O)(=O)N(SC(F)(Cl)Cl)c1ccccc1,–,6.11 µM (active)
OC(Cc1ccccc1Cl)(Cn1cncn1)C1(Cl)CC1 (centres undefined),-0.374%,–
O=[N+]([O-])c1cc(C(F)(F)F)c(Cl)c([N+](=O)[O-])c1Cl,–,13.7 µM (active)
CC1(C)[C@H](C(=O)O[C@H](C#N)c2cccc(Oc3ccccc3)c2)[C@@H]1/C=C(\Cl)C(F)(F)F,–,inactive
N#Cc1ccccc1Cl,-2.52%,–
CN(C)C(=S)S,–,12.4 µM (active) and 6.07 µM (active) and 4.86 µM (active)
CSCCCN=C=S,-6.33%,–

# Test: qHTS assay to identify small molecule antagonists of the sonic hedgehog signaling (Shh) pathway - cell viability counter screen (AID 1259367); note: nearly all actives have a fitted effect of over 55% in size; note: potency is the fitted concentration of half-maximal effect
# Settings: NIH/3T3 Gli1-Luc viability, CellTiter-Fluor, 24 h; series mostly up to 92.4 µM; viability change, negative = cytotoxic: at the top concentration
# How it was run: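 Viability was read by CellTiter-Fluor fluorescence in the same wells, reagent added 23 hr into compound treatment and incubated 1 hr at 37C. The 3T3 Gli1-Luc reporter cells (2,000/well) received conditioned medium after compound and ran 24 hr.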
Structure (SMILES),Potency,"viability change, negative = cytotoxic"
S=C(SSC(=S)N1CCCCC1)N1CCCCC1,5.96 µM (active),–
CC(C)CC(C)(c1ccc(O)cc1)c1ccc(O)cc1,61.3 µM (active),–
c1cc[c]([Sb]([c]2ccccc2)[c]2ccccc2)cc1,–,-24.1%
CCCCN(CCCC)C(=S)[S-].CCCCN(CCCC)C(=S)[S-].[Zn+2],6.85 µM (active),–
[Cd+2].[Cl-].[Cl-],3.89 µM (active) and 9.69 µM (active),–
Cl/C=C\CCl,–,0.179%
COc1ccc(N)cc1N,15.8 µM (active) and 33 µM (active),–
Clc1ccc(CSC(Cn2ccnc2)c2ccc(Cl)cc2Cl)cc1 (centres undefined),26.6 µM (active),–
CC(=O)[O-].CC(=O)[O-].[Hg+2],4.33 µM (active),–
CCCOCC(=Nc1ccc(Cl)cc1C(F)(F)F)n1ccnc1,54.4 µM (active),–
C=CCC1=C(C)C(OC(=O)C2C(C=C(C)C)C2(C)C)CC1=O (centres undefined),–,-1.57%
Clc1ccc(CCC(Cn2ccnc2)Sc2c(Cl)cccc2Cl)cc1 (centres undefined),–,-17.8% [at 42.5 µM]
CCCCCCCCc1ccc(O)cc1,–,-8.69%
CC(C)CC(C)Nc1ccc(Nc2ccccc2)cc1 (centres undefined),16.9 µM (active),–
CCCN(CCC)c1c([N+](=O)[O-])cc(S(N)(=O)=O)cc1[N+](=O)[O-],24.3 µM (active),–
Oc1c(Br)c(Br)c(Br)c(Br)c1Br,–,-16.9%
Fc1cccc(Cl)c1CCl,–,1.68%
N#CCCC(Br)(C#N)CBr (centres undefined),27.3 µM (active),–
CC(=O)Nc1ccc2c(c1)Cc1ccccc1-2,–,1.81%
CC1CCC(C(C)C)C(OC(=O)c2ccccc2N)C1 (centres undefined),–,-14.4%
Oc1cccc(-c2ccccc2)c1,–,-17.4%
CN(C)S(=O)(=O)N(SC(F)(Cl)Cl)c1ccccc1,12.2 µM (active),–
OC(Cc1ccccc1Cl)(Cn1cncn1)C1(Cl)CC1 (centres undefined),–,-6.36%
O=[N+]([O-])c1cc(C(F)(F)F)c(Cl)c([N+](=O)[O-])c1Cl,21.7 µM (active),–
CC1(C)[C@H](C(=O)O[C@H](C#N)c2cccc(Oc3ccccc3)c2)[C@@H]1/C=C(\Cl)C(F)(F)F,inactive,–
N#Cc1ccccc1Cl,–,4.81%
CSCCCN=C=S,–,2.07%

# Test: qHTS assay to identify small molecule agonists of the sonic hedgehog signaling (Shh) pathway (AID 1259368; calls by dose curve;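 note: NIH/3T3-derived 3T3Gli1-Luc cells carrying a stable Gli1-driven firefly luciferase reporter; nearly all actives have a fitted effect of over 15% in size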)
# Settings: NIH/3T3 Gli1-Luc reporter, luciferase, 24 h; series mostly up to 92.4 µM; activity change: at the top concentration
# How it was run: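 Following a 24 hr incubation with DMSO-dissolved compounds at 37 C, 5% CO2, Gli1-Luc NIH/3T3-derived cells received luciferase reagent for 30 min at room temperature prior to luminescence measurement.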
Structure (SMILES),activity change,Potency
Nc1ccc(Sc2ccc(N)cc2)cc1,-14.4%,–
[Cl][Sb]([Cl])[Cl],-12.7%,–
CN(C)CCc1c[nH]c2cccc(O)c12,-5.06%,–
S=C(SSC(=S)N1CCCCC1)N1CCCCC1,"-7.24% [at 42.5 µM, active compounds read high]",–
CC(C)CC(C)(c1ccc(O)cc1)c1ccc(O)cc1,–,inactive
c1cc[c]([Sb]([c]2ccccc2)[c]2ccccc2)cc1,-0.362%,–
CCCCN(CCCC)C(=S)[S-].CCCCN(CCCC)C(=S)[S-].[Zn+2],-9.98%,–
Oc1ccc(C2(c3ccc(O)cc3)CCCCC2)cc1,-21.6%,–
[Cd+2].[Cl-].[Cl-],-16.7%,–
Cl/C=C\CCl,0.261%,–
COc1ccc(N)cc1N,–,inactive
Clc1ccc(CO/N=C(\Cn2ccnc2)c2ccc(Cl)cc2Cl)c(Cl)c1,"-4.28% [at 42.5 µM, active compounds read high]",–
Clc1ccc(CSC(Cn2ccnc2)c2ccc(Cl)cc2Cl)cc1 (centres undefined),"-5.39% [at 42.5 µM, active compounds read high]",–
CCCCCCCCCCCCCCCC[n+]1ccccc1,–,inactive
CC(=O)[O-].CC(=O)[O-].[Hg+2],-11%,–
[Hg+2].[I-].[I-],-11.6%,–

Structure (SMILES),activity change,Potency
C=CCC1=C(C)C(OC(=O)C2C(C=C(C)C)C2(C)C)CC1=O (centres undefined),-3.92%,–
CCCCCCCCc1ccc(O)cc1,-5.82%,–
CC(C)CC(C)Nc1ccc(Nc2ccccc2)cc1 (centres undefined),-17.7%,–
CCCN(CCC)c1c([N+](=O)[O-])cc(S(N)(=O)=O)cc1[N+](=O)[O-],-13%,–
Oc1c(Br)c(Br)c(Br)c(Br)c1Br,-11.4%,–
Fc1cccc(Cl)c1CCl,0.134%,–
O=C(Nc1ccc2[nH]ccc2c1)c1cc2cc(F)ccc2n1Cc1cccc(F)c1,-13.8%,–
N#CCCC(Br)(C#N)CBr (centres undefined),-11.5%,–
CC(=O)Nc1ccc2c(c1)Cc1ccccc1-2,7.26%,–
CC1CCC(C(C)C)C(OC(=O)c2ccccc2N)C1 (centres undefined),-8.58%,–
CN(C)S(=O)(=O)N(SC(F)(Cl)Cl)c1ccccc1,-13.2%,–
OC(Cc1ccccc1Cl)(Cn1cncn1)C1(Cl)CC1 (centres undefined),-0.728%,–
CC1(C)[C@H](C(=O)O[C@H](C#N)c2cccc(Oc3ccccc3)c2)[C@@H]1/C=C(\Cl)C(F)(F)F,–,inactive
N#Cc1ccccc1Cl,-0.714%,–
CN(C)C(=S)S,–,inactive
CSCCCN=C=S,1.31%,–
